# According to PubChem BioAssay AID485395 (ICCB-Longwood Screening Facility, Harvard Medical School, 2010):
# The campaign covered roughly 120,000 compounds. About 55 (0.05%) were called active. Many of the other results were omitted from the sample, so actives are more common in it than they were. Unmarked numbers belong to inactive results. Cut-off read from the data, not from the text of the source: active = inhibition above about 25% (passing the limit was not always enough); inactive = the rest.
# System: replicative DNA helicase (DnaC/DnaB), Staphylococcus aureus
# Assay: inhibitors of S. aureus replicative helicase, primary screen, biochemical, fluorescence unwinding readout (AID 485395);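 note: 0% = mean of negative control wells and 100% = mean of positive control wells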
# Details: purified S. aureus helicase, fluorescence unwinding assay; active compounds read high; concentration not given here
row,SMILES,inhibition
1,CCC(=O)Nc1ccc(-c2cn3cccnc3n2)cc1,5%
2,Cc1nc(-c2cccs2)sc1C(=O)Nc1ccccc1,-5%
3,COc1cccc(N=Nc2c(O)[nH]c(=O)[nH]c2=O)c1,7%
4,CC(C)c1ccccc1N=Cc1ccc2c(c1)OCO2,-15%
5,COc1ccc(C(=O)n2c(SC)nc3ccccc32)cc1OC,-17%
6,C1=C(c2ccccc2)Nc2ncnn2C1c1ccco1 (stereo not given),-1%
7,NC(=O)CCc1nc(-c2ccccc2)no1,-4%
8,Cn1nc(NCc2ccc(Cl)cc2)c(=O)n(C)c1=O,-8%
9,CC(C)c1ccc(N=Cc2cccs2)cc1,21%
10,CC1CC(C)CN(C(=O)c2ccc3c(c2)N(C)C(=O)/C(=C/c2cccc(Cl)c2)S3)C1 (stereo not given),-10%
11,NC(=O)C1CCN(C(=O)COc2ccc(Cl)cc2Cl)CC1,0%
12,NC(=O)C12CC3CC(CC(Cl)(C3)C1)C2,-9%
13,CCOC(=O)c1sc2nc(CN3CCCCC3)nc(NC3CC3)c2c1C,16%
14,Cc1ccc(C)c(C(C)NC(=O)Cc2c(C)noc2C)c1 (stereo not given),-13%
15,N#CNc1nc2ccccc2nc1Cl,2%
16,CC(=O)Nc1ccc(NC2SC(=O)NC2=O)cc1 (stereo not given),7%
17,CCOC(=O)COc1ccc2cc(-c3nc4ccccc4s3)c(=O)oc2c1,-176%
18,NC(=O)Cn1c(=O)n(Cc2ccco2)c(=O)c2ccccc21,16%
19,CCn1nc(C(=O)OCCCCN2C(=O)c3ccccc3C2=O)c2ccccc2c1=O,-20%
20,Nc1cc(N)cc(C(F)(F)C(F)(F)C(F)(F)F)c1,23%
21,COC(CNC(=O)c1c[nH]c2ccc(S(=O)(=O)N(C)c3ccc(C(C)C)cc3)cc2c1=O)OC,-3%
22,c1ccc(-n2nnnc2N2CCCC2c2nc3ccccc3s2)cc1 (stereo not given),-12%
23,O=C(O)c1cccc(N2C(=O)/C(=C\c3ccc4c(c3)OCO4)SC2=S)c1,15%
24,[O-][n+]1ccccc1SC1=COCCC1,8%
25,COc1ccc(NC(=O)c2ccoc2COc2ccc(C)cc2)cc1,0%
26,Cc1ccc(CN(C)C(=O)c2n[nH]c3ccccc23)o1,-4%
27,Nc1nnnn1/N=C/c1cccc(Br)c1,4%

row,SMILES,inhibition
1,CC1Nc2ccc(C(=O)N3CCC4(CC3)OCCO4)cc2NC1=O (stereo not given),34%
2,CC1=NN(C(N)=S)C(=O)C1,-7%
3,O=C(N/N=C/c1ccc(F)cc1)c1n[nH]c2c1CCC2,15%
4,O=C(NCc1ccccc1)N1CCC(CN2CCCCC2)CC1,4%
5,NC(=O)C1CCN(C(=O)CSCc2ccc(Br)cc2)CC1,5%
6,CC(=O)Nc1nonc1Nc1csc(CC#N)n1,-1%
7,CCc1n[nH]c(=S)n1/N=C1\C(=O)N(CC(C)C)c2ccccc21,1%
8,O=C(OC1CSC1)c1cccs1,-1%
9,Cc1cc(CNCc2nnc3ccccn23)c(C)n1-c1ccnn1C(C)C,7%
10,Cc1cccc(NC(=O)CNC(=O)c2ccc3c(=O)[nH]c(CN4CCOCC4)nc3c2)c1C,5%
11,COc1ccc(N2CCN(c3nc(N)c4c(N)nc5c(c4c3C#N)CC(=O)N5C)CC2)cc1,9%
12,COC(CNC(=O)C1CCC(CNS(=O)(=O)c2ccc(C)cc2)CC1)OC (stereo not given),9%
13,Cc1ccc(O)c(NC(=O)c2cccs2)c1,8%
14,CCCN(CC1CC1)C(=O)CSc1nc(N)cc(N)n1,27%
15,O=C1CCCc2c1cnn2-c1ccccc1,-10%
16,COc1ccc(/C=C2\Oc3cc(OC(=O)c4ccc(F)cc4)ccc3C2=O)cc1,5%
17,Nc1c(C(=O)Nc2ccccc2C(F)(F)F)sc2[nH]c(=O)c(C(=O)O)cc12,15%
18,CN(C)CCCNc1c(N)c(=O)oc2ccccc12,27%
19,Cc1cc(C)c2nc3nc(C)cc(C)c3c(N)c2c1,77% (active)
20,Cc1ccc(-c2cc(C(=O)N3CCCCC3C)[nH]n2)cc1C (stereo not given),-28%
21,Cc1noc(N)c1C(=O)OCc1ccc(COC(=O)c2c(C)noc2N)cc1,-28%
22,COc1cc(C)c2c(=O)c(-c3csc(C)n3)coc2c1,-19%
23,CC1(C)CC(=NNC(N)=S)CC(C)(C)N1,0%
24,COCc1cc(C)nc(SCC(=O)NC2C3CC4CC(C3)CC2C4)c1C#N (stereo not given),1%
25,CCN(C(=O)Cc1noc2ccccc12)c1cc(OC)ccc1OC,9%
26,O=C1NC(c2ccccn2)Nc2sc3c(c21)CCCC3 (stereo not given),9%
27,O=C(N/N=C/c1c(-c2ccccc2)nc2sccn12)c1ccc2ccccc2n1,15%

row,SMILES,inhibition
1,CN(C)c1ccc(NC(=O)CSc2nnc(C3CC3)n2N)cc1,-15%
2,COc1ccc(/C=N/N2C(=O)c3ccccc3C2=O)cc1OC,-16%
3,N#Cc1ccc(NC(=O)/C=C/c2ccccc2)cc1,4%
4,CCOC(=O)c1cnc2c(C)c(C)ccc2c1NCCCN(C)C,65% (active)
5,Cc1nn(C)c(Cl)c1S(N)(=O)=O,8%
6,CCOC(=O)Cc1sc(NC(C)=O)nc1-c1ccccc1,-9%
7,O=C(COC(=O)C1CC1)c1ccccc1Br,-9%
8,COc1ccc(NC(=O)CCCn2nnc3ccccc3c2=O)cc1,-14%
9,Cc1cn2ccccc2c1P(=Nc1ccccc1)(N1CCOCC1)N1CCOCC1,7%
10,COCCN(Cc1nc2ccccc2c(=O)[nH]1)C(=O)C1=NN(c2cccc(C)c2)C(=O)CC1,4%
11,COc1ccc(S(=O)(=O)NCCn2ccc3ccccc32)cc1,-14%
12,N#Cc1c(N)nc2c(c1N)CC(=O)N2c1ccccc1,-11%
13,CCSc1nsc(SCC)c1C(=O)O,-3%
14,COc1cc(OC)c(OC)cc1CN1CCN(c2ccccc2F)CC1,10%
15,COCCNC(=O)Cn1cc(/C=C2\C(=O)NC(=O)N(C3CCCCC3)C2=O)c2ccccc21,-31%
16,CCS(=O)(=O)N1CCC(C(=O)OCC(=O)c2cc(C)n(C(C)C)c2C)CC1,-5%
17,COC(=O)c1ccc2c(c1)C(=O)/C(=C\c1ccccc1O)O2,4%
18,CC1CC(=O)Nc2ccccc2N1C(=O)CSc1ccc2c(c1)OCCCO2 (stereo not given),15%
19,COc1nc(-c2ccccc2)ccc1-c1noc(C(C)C)n1,2%
20,CC1(C)C=C(C(=O)N2CCCCC2)C(C)(C)N1,5%
21,O=C(COC(=O)C12CC3CC(CC(Br)(C3)C1)C2)NC1CC1,8%
22,COc1ccccc1C/C(N)=N/OC(=O)c1ccccc1,6%
23,Cc1ccc(OCCn2cc(/C=C3/C(=O)Nc4cc(Cl)ccc43)c3ccccc32)cc1C,-483%
24,CCOC(=O)N1CCC(NC(=O)Cn2ncc3c(=O)oc4ccc(C)cc4c32)CC1,14%
25,O=C(CSc1ccc2nnc(-c3cccc(F)c3)n2n1)NCc1ccccc1,-3%
26,CCCNc1cc(C)nc2nc(-c3ccc(OC)cc3)nn12,12%
27,CC(C)CCNS(=O)(=O)c1ccc2[nH]c3c(c2c1)CCCC3,-2%

row,SMILES,inhibition
1,O=S1(=O)CCC(N=Cc2cn(-c3ccccc3)nc2-c2ccccc2)C1 (stereo not given),10%
2,CC(C)(C)NC(=O)C(C)(C)Oc1ccc(Cl)cc1,-13%
3,CC(=O)N1CCc2c(sc3c2c(=O)n(Cc2ccccc2)c(=O)n3Cc2cccc(C)c2)C1,-4%
4,Cc1ccccc1NC(=O)CSc1nc2ccc(N)cc2s1,-1%
5,CCOC(=O)c1c(CN2CCN(CC#N)CC2)n(-c2ccccc2)c2ccc(O)cc12,-1%
6,Cc1ccc(SCc2nnc(-c3c(-c4ccccc4)noc3C)o2)cc1C,-11%
7,CCCc1nnc(SCC(=O)N2CCCC2)n1CCOC,3%
8,Cn1cc(SC(=N)N)c2ccccc21,-12%
9,Cc1cnc(C(=O)Nc2ccc(S(=O)(=O)NC(C)C)cc2)cn1,-1%
10,CC(C)Cc1nnc(N)s1,5%
11,CN1C/C(=C/c2ccc3c(c2)OCCO3)C(=O)/C(=C/c2ccc3c(c2)OCCO3)C1,8%
12,CCOc1nc(NC(=O)NC(=O)c2cccs2)nc(-c2ccccc2)n1,11%
13,CC1CCCCN1S(=O)(=O)c1ccc(I)cc1 (stereo not given),17%
14,COc1ccc2c(=O)c(-c3ccc(F)cc3)coc2c1,0%
15,CCCn1c(NC(=O)CCCc2nc3ccccc3c(=O)[nH]2)nc2ccccc21,6%
16,COc1cccc(C2NC(=O)NC(C)=C2C(=O)c2ccccc2)c1 (stereo not given),-13%
17,Cc1sc2nc(CN3CCCC3)nc(NC(C)C)c2c1C,-5%
18,COCC(C)n1c(C)cc(C2=NNC(=Nc3ccc(F)cc3F)SC2)c1C (stereo not given),16%
19,CC1CCC(C(=O)NC(C(=O)N2CCN(Cc3ccccc3)CC2)C(C)C)CC1 (stereo not given),0%
20,CCCCSc1nc2ccccc2[nH]1,-5%
21,N#Cc1ccc(OCC(=O)N2CCN(c3ccc(O)cc3)CC2)cc1,12%
22,Cc1ccc(C)c(OC(=O)NC(C)(C(F)(F)F)C(F)(F)F)c1C,1%
23,NS(=O)(=O)c1ccc(CNC(=O)c2cccc3cccnc23)cc1,-13%
24,CCN(Cc1ccc(Cl)s1)Cn1c(CO)nc2ccccc21,-6%
